This note sets out measurements from PubChem BioAssay (Tox21).

Where “and” joins values, the source holds several entries; their conditions need not be identical. Equal values may be shown once. Records with an inconclusive call do not appear. Where a call stands in place of a potency, no number is given. More than one record can exist for a structure, and the calls need not agree. Calls of active or inactive are those of the source. The call rests on the fitted dose curve; in most records, active means well fitted cell-killing curve with a large enough effect in the repeat runs; inconclusive means weak or mixed curves, or effect the other way; inactive means flat fitted curve, though single readings scatter.
Potency means the concentration at half of the fitted maximal effect.

The assay in a line: qHTS RealTime-Glo MT Cell Viability Assay in HEK293 cells - 16 hour (AID 1224872). Further: nearly all actives have a fitted effect of over 50% in size. The settings on record: RealTime-Glo luminescence; series mostly up to 76.8 µM. The source says: National Center for Advancing Translational Sciences [NCATS]
NIH Chemical Genomics Center [NCGC]
U.S. Environmental Protection Agency [EPA]
National Institutes of Environmental Health Sciences [NIEHS]
National Toxicology Program [NTP]
U.S. Food and Drug Administration [FDA]
Measure of cell viability is critical in the cell-base assay. Analysis of cell viability is necessary for the characterization of cell responses to cytotoxic drugs and environmental stress. A RealTime-Glo MT Cell Viability Assay to monitor cell viability in real time of continues cell culture during 40 hours of compound treatment was used to screen Tox21 10K library compounds in Hek293 cells. The RealTime-Glo MT Cell Viability Assay is a nonlytic, homogeneous, bioluminescent method to measure cell viability in real time using a simple, plate-based method. The assay involves adding NanoLuc luciferase and a cell-permeant prosubstrate to cells in culture. Viable cells reduce the proprietary prosubstrate to generate a substrate for NanoLuc luciferase. This substrate diffuses from cells into the surrounding culture medium, where it is rapidly used by the NanoLuc Enzyme to produce a luminescent signal. The signal correlates with the number of viable cells, making the assay well suited for cytotoxicity studies.
Tox21 Assay Protocol Summary:
The mixture of Hek293 cell suspension and reagents were dispensed at 600cells/6 ul/well in 1536-well tissue culture treated black solid bottom plates using a Multidrop dispenser. After the assay plates were incubated at a 37 C/5% CO2 incubator for 5 hours, 23 nL of compounds dissolved in DMSO, positive and negative controls was transferred to the assay plate by a pintool work station. The plates were incubated at 37 C for 40 hours. The luminescence intensity were measured at 0h, 8h, 16h, 24h, 32h and 40h time points using ViewLux plate reader during compound treatment.
(In general: qHTS replaces the single test concentration by a dilution series.)
For `CCN(CC)C(=O)SCc1ccc(Cl)cc1`, the Potency entry is “inactive”.

Turning to `CC(C)=CC1C(C(=O)OCc2coc(Cc3ccccc3)c2)C1(C)C` (stereo not given), the Potency entry was “inactive”.

Consider `NC(=S)Nc1ccccc1`, for which the Potency result was “inactive”.

On to `CCCCN(CCCC)N=O`, for which the Potency result is “inactive”.

For the compound `Oc1cc(Cl)ccc1Cl`, the Potency result was “inactive”.

On to `N#Cc1cc(Br)c(O)c(Br)c1`, for which the Potency result was “inactive”.

Consider `Clc1nc(Cl)nc(Cl)n1`, for which the Potency entry is “inactive”.

Consider `COc1ccc(C(CN(C)C)C2(O)CCCCC2)cc1` (stereo not given), for which the Potency entry was “inactive”.

Regarding `CCC(=O)O[C@H]1CC[C@H]2[C@@H]3CCC4=CC(=O)CC[C@]4(C)[C@H]3CC[C@]12C`, the Potency is 21.9 µM (active) and 23.9 µM (active).

`C=C(C)[C@H]1Cc2c(ccc3c2O[C@@H]2COc4cc(OC)c(OC)cc4[C@@H]2C3=O)O1`: the Potency was 88.2 nM (active) and 15.5 nM (active) and 107 nM (active).

As to `O=C(NC(=O)c1c(F)cccc1F)Nc1ccc(Cl)cc1`, the Potency entry is “inactive”.

Regarding `ClC1C(Cl)C(Cl)C(Cl)C(Cl)C1Cl` (stereo not given), the Potency result is “inactive and 49 µM (active)”.

`N#CC(Br)Br`: the Potency entry was “inactive”.

With `C=C(C)C(=O)OCC1CO1` (stereo not given), the Potency result is “inactive”.

For the compound `N[C@@H](Cc1ccc(N(CCCl)CCCl)cc1)C(=O)O`, the Potency entry was “inactive”.

As for `CCC(CC)Nc1c([N+](=O)[O-])cc(C)c(C)c1[N+](=O)[O-]`, the Potency result is “inactive”.

On to `C1=Cc2cccc3cccc1c23`, for which the Potency entry is “inactive”.

Take `CCOC(=O)C(C)OC(=O)c1cc(Oc2ccc(C(F)(F)F)cc2Cl)ccc1[N+](=O)[O-]` (stereo not given): the Potency was 30.7 µM (active).

On to `O=P(O)(O)CCCl`, for which the Potency entry is “inactive”.

In the case of `Nn1cnnc1`, the Potency entry is “inactive”.

As to `Cc1ccccc1[N+](=O)[O-]`, the Potency result is “inactive”.

For the compound `Cc1ccc2c(c1N)C(=O)c1ccccc1C2=O`, the Potency was 8.62 µM (active) and 8.71 µM (active).

Take `O=C(CCl)c1ccccc1`: the Potency result is “inactive and 49 µM (active)”.

As to `CCN(CC)N=O`, the Potency result was “inactive”.

For `CCCCCCCCOC(=O)c1ccccc1C(=O)OCCCCCCCC`, the Potency entry was “inactive”.

As for `Nc1c(Cl)cc([N+](=O)[O-])cc1Cl`, the Potency entry was “inactive”.

`CC(C)c1ccc(CO)cc1`: the Potency result was “inactive”.

For the compound `CCC(C)c1cc([N+](=O)[O-])cc([N+](=O)[O-])c1O` (stereo not given), the Potency entry was “inactive”.

For `O=C(O)CC[N+](=O)[O-]`, the Potency result was “inactive”.

For the compound `CCCCN(CC)c1c([N+](=O)[O-])cc(C(F)(F)F)cc1[N+](=O)[O-]`, the Potency result is “inactive”.

Turning to `c1ccc(NNc2ccccc2)cc1`, the Potency entry was “inactive”.

Consider `COP(=S)(OC)Oc1cc(Cl)c(Cl)cc1Cl`, for which the Potency result was “inactive”.

Regarding `c1nc[nH]n1`, the Potency entry was “inactive”.

For `C#C[C@]1(O)CC[C@H]2[C@@H]3CCC4=CC(=O)CC[C@]4(C)[C@H]3CC[C@@]21C`, the Potency entry was “inactive”.

`NNC(N)=S`: the Potency entry was “inactive”.

Regarding `CNC(=O)Oc1cccc2c1OC(C)(C)O2`, the Potency result was “inactive”.

On to `CCCCOCCOP(=O)(OCCOCCCC)OCCOCCCC`, for which the Potency entry is “inactive”.

For the compound `Cc1ccc(OP(=O)(Oc2ccc(C)cc2)Oc2ccc(C)cc2)cc1`, the Potency entry is “inactive”.

Consider `COC(=O)c1sccc1S(=O)(=O)NC(=O)Nc1nc(C)nc(OC)n1`, for which the Potency entry is “inactive”.

With `O=S(=O)(Oc1ccc(Cl)cc1)c1ccc(Cl)cc1`, the Potency entry was “inactive”.
